Laboratory results taken from PubChem BioAssay AID504329 (Southern Research Specialized Biocontainment Screening …, 2011).
In all, about 340,000 compounds went through this assay and about 1,000 (0.29%) were called active. Rule as the data show it: inconclusive = inhibition above about 27% without an active follow-up result; inactive = below that. A selection follows. Potency and affinity values are given separately.

Assay: H1N1 influenza NS1A inhibitors, functional cell based assay (AID 504329)
Settings: percent inhibition, at 12.5 µM, active compounds read high

SMILES | inhibition
CC(C)n1cc(C#N)c(N)n1 | -24.1% (inactive)
Cc1ccc2c(CN3CCCCC3C)cc(=O)oc2c1C (centres undefined) | -6.02% (inactive)
O=C(COC(=O)c1cccc(O)c1)Nc1ccc(Cl)cc1C(=O)c1ccccc1 | -7.75% (inactive)
CSC1=NCCN1C(=O)c1c(-c2c(F)cccc2Cl)noc1C | -23.1% (inactive)
Cc1ccc(C2C(N)C(=O)N2c2ccc(C)cc2)cc1 (centres undefined) | -20.6% (inactive)
Cc1ccc(NC(=O)CN(C)C(=O)Cc2ccc(Cl)c(Cl)c2)cc1 | 9.85% (inactive)
Cc1ccc(S(=O)(=O)NNC(=O)c2cnn(-c3ccc(Cl)cc3)c2C(F)(F)F)cc1 | -16.4% (inactive)
Cc1cccc(C)c1NC(=O)CN(C)C(=O)c1cccc(S(=O)(=O)N2CCN(c3ccccc3)CC2)c1 | 1.58% (inactive)
NC1=NC(=O)/C(=C/C=C/c2cccs2)S1 | -14.1% (inactive)
COc1ccc(/C=C/C=C2\N=C(SC)SC2=O)cc1 | 18% (inactive)
CC(C)CCNC(=O)CCc1nnc2n(CCCOC(C)C)c(=O)c3ccccc3n12 | -5.28% (inactive)
Cc1ccc(SCCN)cc1C | 8.4% (inactive)
O=C1CC(c2ccccc2)CN1 (centres undefined) | -20.7% (inactive)
COc1cc(CNC2CCC(C)C2)cc(OC)c1 (centres undefined) | 4.05% (inactive)
Cc1ccc(NC2=CC(=O)C(=O)c3ccccc32)cc1 | 2.25% (inactive)
Cc1ccc(SC2=C(Sc3ccc(C)cc3)C(=O)c3ccccc3C2=O)cc1 | 4.19% (inactive)
NC(=O)CC(NC(=O)Cc1cccc2ccccc12)c1ccc(N2CCc3ccccc3C2)c([N+](=O)[O-])c1 (centres undefined) | 14.5% (inactive)
CC1N(C)c2cc(NC(=O)c3ccco3)c(P(=O)(Nc3ccc([N+](=O)[O-])cc3)N3CCOCC3)cc2C1(C)C (centres undefined) | 10.5% (inactive)
CC1(C)Oc2ccc(NC(=O)c3ccco3)cc2O1 | -10.6% (inactive)
Cc1ccc(C2(C)NC(=O)N(CC(=O)N3CCN(C(=O)c4cccs4)CC3)C2=O)cc1 (centres undefined) | -14.4% (inactive)
Nc1oc2ccccc2c1C(=O)Cc1ccccc1O[C@@H]1O[C@H](CO)[C@@H](O)[C@H](O)[C@H]1O | -10.9% (inactive)
COc1cccc(NC(=O)CSc2nnc(C)s2)c1 | -8.01% (inactive)
COc1cccc(NC(=O)CSc2nc(C)cs2)c1 | -1.99% (inactive)

SMILES | inhibition
COc1ccc(NC(=O)CSc2nnc(C)c(=O)n2N)cc1 | 3.72% (inactive)
COC(=O)c1ccc(NC(=O)CSc2nn3c(=O)c(C)nnc3s2)cc1 | 8.48% (inactive)
CC(C)Oc1ccc(-c2cc(=O)[nH]c(=O)[nH]2)cc1 | 2.31% (inactive)
Cc1c(C(=O)OCC(=O)Nc2cccc(S(N)(=O)=O)c2)oc2c1ccc1ccccc12 | -6.11% (inactive)
Cc1cc(=O)n2c3ccccc3n(CC(O)CN3CCC(C)CC3)c2c1C#N (centres undefined) | -2.23% (inactive)
O=C(c1cccc(Cl)c1)N1CCN(C2CCCCCC2)CC1 | -6.08% (inactive)
O=C(Nc1nccs1)c1ccc(COc2ccccc2)o1 | -27.9% (inactive)
COc1ccc(-c2nc(N)n(C(=O)Cc3ccccc3)n2)cc1 | 0.25% (inactive)
Oc1ccc(Cl)cc1/C=N/c1nccs1 | -1.76% (inactive)
Cc1ccc(O)c(N=Nc2nccs2)c1 | 26.6% (inactive)
O=C(OCC(=O)N1CCN(c2ccccc2)CC1)c1ccc2ncsc2c1 | 3.79% (inactive)
CC(C)(CO)NS(=O)(=O)c1ccc2c(c1)C(=O)c1cc(S(=O)(=O)NC(C)(C)CO)ccc1-2 | -3.45% (inactive)
COc1ccc(C(=O)NC2CCc3ccccc32)cc1OC1CCN(C(C)=O)CC1 (centres undefined) | -1.94% (inactive)
CS(=O)(=O)N1CCc2cc(S(=O)(=O)NCCNS(=O)(=O)c3ccc4c(c3)CCN4S(C)(=O)=O)ccc21 | -9.03% (inactive)
Fc1cccc(CN2CCSCC2)c1 | -2.65% (inactive)
O=C(NCC(c1ccco1)N1CCc2ccccc21)C(=O)Nc1ccc(F)cc1F (centres undefined) | -6.42% (inactive)
O=[N+]([O-])c1ccccc1/C=N/Nc1nccnc1Cl | 1.6% (inactive)
Oc1cccc(C=NNc2ccccn2)c1 | -19.8% (inactive)
CCN(CC)S(=O)(=O)c1ccc(N/N=C/c2ccc(O)cc2)nc1 | 7.84% (inactive)
Cc1nc2ccccc2nc1N/N=C/c1ccc(O)cc1 | 13.5% (inactive)
Oc1ccc(/C=N/Nc2cccc(Cl)n2)c(O)c1 | 10.3% (inactive)
Cc1cc(N/N=C/c2ccc(O)cc2O)c2ccccc2n1 | 0.21% (inactive)
CCN(CC)S(=O)(=O)c1ccc(N/N=C/c2cc(OC)ccc2O)nc1 | 5.6% (inactive)

SMILES | inhibition
Clc1nccnc1N/N=C/c1ccc(Br)cc1 | -20.8% (inactive)
CC(C)(NO)/C(=N/O)c1cccs1 | 3.4% (inactive)
CC(C(=O)N1CCc2ccccc21)N1CCN(c2cccc(C(F)(F)F)c2)CC1 (centres undefined) | -0.63% (inactive)
CCOC(=O)CSC1=N/C(=C\c2ccc(OC)c(OC)c2)C(=O)N1C | 2.72% (inactive)
COc1ccc(-c2ccc3nnc(SCC(=O)N4CCCC4)n3n2)cc1 | -5.09% (inactive)
O=C(Nc1nccs1)c1cccnc1Cl | -9.22% (inactive)
CCc1nnc(NCn2nc(C)cc2C)s1 | 6.15% (inactive)
Oc1ccc(/C=N/Nc2ccnc3cc(Cl)ccc23)c(O)c1 | -16% (inactive)
Oc1ccc(/C=N/Nc2nccnc2Cl)cc1 | 5.54% (inactive)
C=CCc1c(C)nc(C)nc1N/N=C/c1ccc(F)cc1 | -0.47% (inactive)
C=CCc1c(C)nc(C)nc1N/N=C/c1ccccc1 | -4.1% (inactive)
Cc1c(OCC(F)(F)F)ccnc1CSc1nc2ccccc2[nH]1 | -9.09% (inactive)
CCOc1ccc(OCCC(=O)N(CCCOC)c2c(N)n(Cc3ccccc3)c(=O)[nH]c2=O)cc1 | -2.75% (inactive)
O=C1NC(=O)c2cc3ccccc3cc21 | -8.8% (inactive)
O=C(Cn1ccccc1=O)NCc1ccc(F)cc1 | -15.8% (inactive)
O=C1C(Cl)=C(Nc2ccc(O)cc2)C(=O)c2ccccc21 | 13.6% (inactive)
Cc1cccc(NC2=C(NCCO)C(=O)c3ccccc3C2=O)c1 | 26.8% (inactive)
COc1ccc(NC2=C(NCCO)C(=O)c3ccccc3C2=O)cc1 | 23.4% (inactive)
COC1=C(Nc2ccccc2)C(=O)C(OC)=C(Nc2ccccc2)C1=O | 8.96% (inactive)
CCOc1ccc(NC2=CC(=O)C(=O)c3ccccc32)cc1 | -7.73% (inactive)
NC1=C(Br)C(=O)c2ccccc2C1=O | 1.89% (inactive)
COc1ccc(NC2=C(c3ccc(OC)cc3)C(=O)c3ccccc32)cc1 | 5.77% (inactive)
COc1ccc(C2=C(Nc3ccccc3)c3ccccc3C2=O)cc1 | -2.55% (inactive)
